TbREL1 inh – TbREL1 RNA ligase inhibitors, primary screen, biochemical, FRET fluorescence; RNA-editing ligase 1, mitochondrial (Trypanosoma brucei brucei), P86926; TbREL1 RNA ligation; inhibition, % at 9.66 µM; 89,000 compounds, 0.49% hits;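 active = inhibition above the mean inhibition across all screened compounds plus 3 SD, cut at about 11% in these data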;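 also: 0% = plate median of test wells and 100% = NSC42067 control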
TbREL1 conf – TbREL1 RNA ligase inhibitors, confirmation, biochemical, FRET fluorescence, triplicate | shares compounds with TbREL1 inh | TbREL1 RNA ligation | inhibition, % at 9.66 µM | 390 compounds, 37% hits;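 active = mean inhibition across replicates above a set limit taken from the earlier primary screen, cut at about 11% in these data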;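 also: 0% = REL1 with substrate and DMSO and 100% = REL1 plus control inhibitor NSC42067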
Active calls of the source: *. The sample as a whole holds a higher share of hits than the screen did.

SMILES | TbREL1 inh | others
O=C(Nc1ccc2[nH]ccc2c1)c1cc(-c2ccc(Cl)cc2)nc2ccccc12 | -2.5
O=C(Cc1ccccc1)Nc1nnc(-c2cccnc2)s1 | 0.1
COC(=O)C1=C(C)N(C)C(=NCc2ccc(OC)cc2)NC1c1ccccc1C(F)(F)F (configuration not stated) | 5.8
COc1ccc(-c2noc(CCC(=O)O)n2)cc1 | 1.2
COc1cccc(CN(C)C(=O)[C@H]2O[C@@H](n3cnc4c(=O)[nH]c(N)nc43)[C@H](O)[C@@H]2O)c1 | 14.1* | TbREL1 conf=19.3*
O=C(SCC(O)C(O)CS)c1cccs1 (configuration not stated) | 17.8* | TbREL1 conf=3.7
Cc1cccc(-n2c(CNC(=O)COc3ccccc3)nnc2SCC(=O)Nc2nccs2)c1 | 2.9
Cc1ccc(-n2nnnc2SCC(=O)c2c(N)n(C3CC3)c(=O)[nH]c2=O)cc1 | 0.7
CCOc1ccccc1NC(=O)NNC(=O)CCn1nc(C)c([N+](=O)[O-])c1C | 7.0
CC(=C\C=O)/C(C)=C/CC[C@@H]1O[C@@H]2C[C@@H]3O[C@](C)(C[C@H]4C[C@H](O)[C@@H]5O[C@@H]6C[C@H](O)[C@@H](C)O[C@@]6(C)CC[C@H]5O4)[C@@H](O)CC[C@@]3(C)O[C@H]2[C@@H](O)[C@@H]1C | -0.3
CC(C)N1CCCCC(NC(=O)c2ccc(Br)cc2)C1=O (configuration not stated) | -2.5
O=C(Nc1ccc(Cl)cc1)C(Cl)C(=O)c1ccccc1 (configuration not stated) | 11.7* | TbREL1 conf=7.8
COC(=O)C1=C(C)N(Cc2ccccc2C(F)(F)F)C(=NCC2CC2)NC1c1ccc(F)cc1 (configuration not stated) | 11.8* | TbREL1 conf=11.2*
CC(C)Cc1ccc(C(C)C(N)=NCCc2ccccc2)cc1 (configuration not stated) | 12.4* | TbREL1 conf=12.5*
COC(=O)[C@]12C[C@H](CC(=O)NCC3CCCCC3)C(=O)N(Cc3ccccc3)C1=C[C@H](COCc1ccccc1)O[C@@H]2C | -0.8
O=C(NC1(O)C(=O)c2ccccc2C1=O)c1ccccc1 | 22.4* | TbREL1 conf=48.7*
CC(C)Oc1ccc(CNCCC2(C(C)C)CCOC(C)(C)C2)cc1 (configuration not stated) | 2.5
COc1ccccc1NS(=O)(=O)c1cccc(C(=O)NNC(=O)c2ccc(NC(C)=O)cc2)c1 | 15.7* | TbREL1 conf=0.6
Nn1c(SCC(=O)N2CCOCC2)nnc1-c1cc(-c2ccc(Cl)cc2)n[nH]1 | -2.7
O=C(NCc1ccccc1)Nc1ccccc1C(=O)N1CCCC1 | -1.4
CC(=O)C(C(C)=O)C1(O)C(=O)c2ccccc2C1=O | 6.7
CCN(c1ccccc1)S(=O)(=O)c1ccc(C(=O)N(CCCN(C)C)c2nc3c(C)cccc3s2)cc1 | 12.6* | TbREL1 conf=11.2*
O=C(Nc1cccc(C(F)(F)F)c1)OC1CC2CC1[C@H]1CCCCN1[C@H]2Cc1ccccc1 (some centres not stated) | 4.3
COC(CNC(=O)[C@H](Cc1c[nH]c2ccccc12)NC1(C(=O)NCc2ccccc2)CCCCC1)OC | -6.0
COc1ccc(/C=N/NC(=O)Cn2nc([N+](=O)[O-])cc2C)c(OC)c1OC | -4.5
SMILES | TbREL1 inh | others
CCCC1CCC2(CCCN2CCOC(=O)Nc2ccc(OC)cc2)CC1 (configuration not stated) | 10.3
CS(=O)(=O)c1nc(-c2ccc(Br)cc2)cs1 | -2.5
CCC[C@H]1[C@@H](N)CC[C@@]23CCCN2C(=O)CCC[C@@H]13 | 4.5
CCn1c2ccccc2c2cc(NC(=O)COC(=O)c3ccccc3F)ccc21 | 4.4
COc1ccc(-c2nc(SC)n(S(=O)(=O)c3ccccc3)n2)cc1 | 2.1
CC(C)C(C)NC(=O)Cn1cnc2c(oc3ccccc32)c1=O (configuration not stated) | 2.1
O=C(C1CCCN(S(=O)(=O)c2ccccc2[N+](=O)[O-])C1)N1CCN(Cc2ccccc2)CC1 (configuration not stated) | -2.2
Cc1ccc(N(C(=O)c2ccco2)C(C(=O)NC2CCCC2)c2ccco2)c(C)c1 (configuration not stated) | -1.7
COc1ccc(NC(=O)c2ccc(-c3ccc([N+](=O)[O-])cc3)o2)cc1 | -1.3
CN(CCCOC(=O)c1cccs1)C1CN(Cc2cn(Cc3ccccc3Cl)nn2)S(=O)(=O)C1 (configuration not stated) | -0.8
CC1(c2nnnn2-c2ccc(F)cc2)CCCC(=O)N1CCc1c[nH]c2ccccc12 (configuration not stated) | -6.5
CSc1ccccc1NC(=O)c1cccs1 | 4.9

Bioassay records deposited in PubChem by The Scripps Research Institute Molecular Screening Center.
